Results: ChEMBL document CHEMBL4296183, “CO-ADD screening of NIH NCI Natural Product Set III” (2020)
Potency and affinity values are given separately.

test system: Klebsiella pneumoniae; details: Concentration 20 uM; ASSAY_TEST Inhibition of Bacterial Growth; detection method Absorption (OD600); MEDIA CAMHB; plate type 384well; NBS; CORNING #3640; time 18 hr

SMILES	Inhibition
CC(=O)O.COc1ccc2c(=O)oc3c(OC)cc(CCN(C)C)c4c(=O)oc1c2c34	15.37%
CC1=C2[C@H]3OC(=O)[C@@H](C)[C@@H]3CC[C@@]2(C)C=C/C1=N\O	6.63%
COC1/C=C\C=C(/C)C(=O)NC2=CC(=O)C(N)=C(CC(C)CC(OC)C(O)C(C)/C=C(\C)C1OC(N)=O)C2=O (stereo not given)	4.53%
COc1cc([C@@H]2c3cc4c(cc3[C@@H](OC3OC5CO[C@@H](c6cccs6)OC5C(O)C3O)[C@H]3COC(=O)[C@H]23)OCO4)cc(OC)c1O (stereo not given in full)	-0.01%
O=c1oc2c(O)c(O)cc3c(=O)oc4c(O)c(O)cc1c4c23 [ELLAGIC ACID]	25.12%
O=C1c2cc(O)c(O)cc2O[C@H](c2ccc(O)c(O)c2)[C@H]1O	6.5%
COC(=O)NC1C(C)OC(OC2C/C=C(/C)C3C=CC4C(OC5CC(OC6CCC(OC7CC(O)C(OC8CCC(O)C(C)O8)C(C)O7)C(C)O6)C(OC(C)=O)C(C)O5)C(C)CC(C)C4C3(C)/C(O)=C3/C(=O)OC4(CC(C=O)=CC(O)C4/C=C\2C)C3=O)CC1(C)[N+](=O)[O-] (stereo not given)	4.04%
COc1ccc(C2CC(=O)c3c(O)cc(OC4OC(CO)C(O)C(O)C4OC4OC(C)C(O)C(O)C4O)cc3O2)cc1O (stereo not given)	1.79%
CCC1NC(=O)C(NC(=O)c2ncccc2O)C(C)OC(=O)C(c2ccccc2)NC(=O)C2CC(=O)CCN2C(=O)C(Cc2ccccc2)N(C)C(=O)C2CCCN2C1=O (stereo not given)	4.35%
CC1(C)CCCC2(C)C3=C(CCC12)C(=O)OC3 (stereo not given)	7.04%
CN1CCc2cc3c(cc2C(=O)Cc2ccc4c(c2C1)OCO4)OCO3.Cl [PROTOPINE HYDROCHLORIDE]	4.34%
CCCCCc1cc(O)cc2c1Oc1cc(O)cc(C(=O)CCCC)c1C(=O)O2	-6.31%
Cc1cc2nc3[nH]c(=O)[nH]c(=O)c3nc2cc1C [LUMICHROME]	12.48%
CC(C)=CCc1c2c(c3occ(-c4ccc(O)c(O)c4)c(=O)c3c1O)C=CC(C)(C)O2 [POMIFERIN]	26.31%
COC(=O)[C@]1(C)CCC[C@]2(C)C3=CC(=O)[C@@]4(C(C)C)O[C@H]4[C@]3(O)CC[C@@H]12	-2.04%
COc1ccc2c(c1OC)C(=O)O[C@@H]2[C@H]1c2c(cc3c(c2OC)OCO3)CCN1C [NOSCAPINE]	-0.26%
CCCCCCCCCCCCCCCC(=O)O[C@@H]1[C@@H](C)[C@@]2(O)[C@@H](C=C(CO)C[C@]3(O)C(=O)C(C)=C[C@@H]23)[C@H]2[C@]1(OC(C)=O)[C@]2(C)CO	11.05%
CC[C@]1(O)C[C@H]2CN(CCc3c([nH]c4ccccc34)[C@@](C(=O)OC)(c3cc4c(cc3OC)N(C=O)[C@H]3[C@@](O)(C(=O)OC)[C@H](OC(C)=O)[C@]5(CC)C=CCN6CC[C@]43[C@@H]65)C2)C1.O=S(=O)(O)O [VINCRISTINE SULFATE]	1.69%
O=C(O)CCCCCCC[C@@H](O)[C@@H](O)CCCCCCO	0.28%
COC(=O)C1C(O)CCC2CN3CCc4c([nH]c5ccccc45)C3CC21 (stereo not given)	13.74%
C=C1C(=O)O[C@@H]2[C@H]3O[C@]3(C)CC/C=C(\C)CC[C@@H]12	3.51%
CCCCCCCCCCCCCCCCCCOCC(O)CO (stereo not given) [BATILOL]	2.79%
C=C1C(=O)OC2CC1C(O)C/C(C)=C/CC/C(C)=C/C(O)CC2C (stereo not given)	4.77%
CC(C)=CC(=O)OC1C2C(C)C(=O)OC2C(O)C(C)C2C=CC(=O)C21C (stereo not given)	13.7%
CC(=O)CCCCn1c(=O)c2c(ncn2C)n(C)c1=O [PENTOXIFYLLINE]	-2.03%
